What all share (test): NCI-60 one-dose screen, 48 h (100 = growth as untreated, 0 = no growth, -100 = all killed)
Holding throughout (conditions): 10 µM unless noted

Assay [1] has as its system HCT-15 colon.
The subject of assay [2] is HT29 colon.
The test system of assay [3] is SNB-19 CNS.
In assay [4] the test system is U251 CNS.
Assay [5] concerns PC-3 prostate.
Assay [6] has as its system SK-MEL-5 melanoma.
In assay [7] the test system is UACC-62 melanoma.
For assay [8], the system named is LOX IMVI melanoma.
For assay [9], the system named is SK-MEL-28 melanoma.
For assay [10], the system named is SK-MEL-2 melanoma.
Assay [11] relates to EKVX NSCLC.
In assay [12] the test system is SN12C renal.
Assay [13] has as its system UO-31 renal.
Assay [14] relates to TK-10 renal.
The test system of assay [15] is ACHN renal.
The test system of assay [16] is CAKI-1 renal.
Assay [17] has as its system A498 renal.
Assay [18] concerns CCRF-CEM leukemia.
The subject of assay [19] is MOLT-4 leukemia.
The subject of assay [20] is SNB-75 CNS.

Compounds without any hit were thinned out: in the full panel of roughly 83,000, 20% have a hit.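 How to read the values: 0–100, growth inhibition (40 = 60% inhibited); 0, no net growth; -100 to 0, cell death (-40 = 40% of starting cells died; -100 = all dead).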 A number with no mark means an inactive call. Calls of active or inactive are those of the source. The calls were made as follows: active = growth percent below 10; inactive = the rest.

Here are results for eight compounds from PubChem BioAssay (NCI).

`C/C(=N\NC(N)=S)c1nc2ccc(Cl)cc2[nH]1`: the growth in assay [1] was 35.7%; in assay [2] it was 32.8%; in assay [3] it was 57.6%; in assay [4], 49.9%; in [5], 52.3%; in assay [6] it was 45.3%. Also, the growth in [7] was 36.7%; in [8], 43.7%; in assay [9], 68.7%; in [10], 32.1%; in [11], 63.3%; in [12] it was 48.5%. Also, the growth in assay [13] is 41.9%; in [14] it was 33.9%; in assay [15] it was 19.6%; in [16], 26.9%; in assay [17], 53.3%; in [18], 32.8%. In addition, in [19], the growth is 30.4%.
Regarding `COc1cc(CNC(=O)/C=C/C=C/c2ccc3c(c2)OCO3)ccc1OCc1cn(-c2ccc(Cl)c(Cl)c2)nn1`, the growth was -49.9% (active) in assay [1]; 5.61% (active) in assay [2]; 20.5% in [3]; -57.5% (active) in assay [4]; -11% (active) in [5]; -41.1% (active) in assay [6]. Moreover, the growth in assay [7] was -46.7% (active); in assay [8], 11.6%; in assay [9], 6.52% (active); in assay [10], -37.3% (active); in assay [11] it was 13.1%; in [13], 45.5%. For the same compound, the growth in assay [15] was -51% (active); in assay [16], -17% (active); in assay [18], 57.7%; in [19], -12.2% (active).
Turning to `CS(=O)(=O)c1ccc(N/N=C/c2c(-c3ccc(S(C)(=O)=O)cc3)[nH]c3ccc(F)cc23)cc1`, the growth in [1] is 62.7%; in assay [2] it was 21.8%; in assay [3], 26.1%; in assay [4], 11.2%; in assay [5], 33.9%; in assay [6], -35.4% (active). The growth is 25.7% in assay [7]; 3.68% (active) in assay [8]; 14.7% in assay [9]; 3.8% (active) in assay [10]; 64.2% in assay [11]; 36.2% in assay [12]. Besides, the growth in assay [13] was 53.8%; in assay [14], 35.2%; in assay [15], 48.2%; in assay [16], 57.5%; in assay [17], 25.9%; in [18], 4.8% (active). Besides, in assay [19], the growth is -1.41% (active).
For the compound `Cc1cc(Cc2cc(C)cc(C(C)(C)C)c2O)c(O)c(C(C)(C)C)c1`, the growth in assay [1] was 21.4%; in [2], 25%; in assay [3] it was 48%; in [4], 32.5%; in assay [5], 33.9%; in [6] it was 48.3%. Besides, the growth is 47% in [7]; 47.5% in assay [8]; 80.3% in assay [9]; 68.8% in assay [10]; 26.5% in assay [11]; 28.1% in assay [12]. For the same compound, the growth in assay [13] is 43%; in [14] it was 52.8%; in [15], 34.3%; in assay [16] it was 31%; in assay [17], 90.2%; in assay [18] it was 28.5%. In assay [19], the growth is 29.1%.
In the case of `COc1c(C)cnc(CSc2nc(-c3ccc(C)cc3)cn2-c2ccc(Cl)cc2)c1C`, the growth in assay [1] is 98%; in [20], 98.7%; in [3] it was 93.7%; in [4] it was 104%; in assay [5], 81.7%; in [6], 105%. For the same compound, the growth is 81.8% in assay [7]; 96.5% in assay [8]; 97.4% in [9]; 83% in [10]; 92.1% in assay [11]; 94.4% in [12]. In addition, the growth in assay [13] was 63.2%; in assay [14] it was 101%; in assay [15] it was 98.9%; in [16], 91.1%; in assay [17], 93.9%; in assay [18] it was 99.8%. For the same compound, the growth in [19] was 73.5%.
On to `COc1cc(NC(=O)c2cc(O)c(CC=C(C)C)c(O)c2)cc2c1O[C@]1(C)CC[C@@H](O)C(C)(C)[C@H]1C2`, for which the growth in [1] was 34.3%; in assay [2], 5.24% (active); in assay [3], 44.9%; in assay [4], 13.4%; in assay [5], 21.5%; in [6], -20.3% (active). Moreover, the growth in [7] is -13.3% (active); in assay [8] it was 12.7%; in [9], 18.8%; in [10], 14.7%; in assay [11], 41%; in [12], 65.3%. Also, the growth in [13] is -11.9% (active); in assay [15], 36.2%; in assay [16] it was 19.6%; in assay [17], -2.7% (active); in [18], 13%; in assay [19], -8.24% (active).
Regarding `Clc1ccc(-c2cn(-c3ccccc3)c(-c3ccccc3)n2)cc1`, the growth in assay [1] was 79.4%; in assay [2] it was 85.3%; in [3], 79.1%; in [4], 78.2%; in assay [5] it was 59.4%; in assay [6], 85.9%. The growth in assay [7] is 92.2%; in [8], 95.8%; in [9], 93.8%; in assay [10] it was 110%; in [11], 84.5%; in assay [12], 95.9%. Further, the growth in assay [13] is 67.8%; in assay [14] it was 92.4%; in [15], 94.6%; in assay [17], 88.4%; in assay [18] it was -3.48% (active); in [19], 7.71% (active).
`COc1cc2cc(Oc3ccc(NC(=O)Nc4cc(C(F)(F)F)cc(C(F)(F)F)c4)cc3)c(C)nc2cc1OCCN1CCCCC1`: the growth was -82.4% (active) in assay [1]; -64.8% (active) in assay [2]; -92.2% (active) in assay [3]; -69.3% (active) in assay [4]; -45.2% (active) in assay [5]; -49.9% (active) in assay [6]. Also, the growth in [7] was -84.9% (active); in assay [8] it was -99.1% (active); in assay [9], -95.5% (active); in assay [10] it was -35.6% (active); in assay [11] it was -73.1% (active); in assay [12] it was -92.6% (active). The growth in assay [13] was -98.9% (active); in assay [14] it was -72.4% (active); in assay [15], -100% (active); in assay [16], -76.7% (active); in [18] it was -26.7% (active); in assay [19], -44.4% (active).
